Results from article PMC4336329 (PLoS ONE, 2015).
About 14,000 (4.5%) of roughly 310,000 compounds showed an effect of 50% or more. Effects have a minus sign here. The list comes from a sample in which strong results are over-represented; it also holds similar structures and randomly drawn compounds.

These molecules were tested against human ether-à-go-go-related gene (hERG) potassium channel (human, UniProt Q12809) (assay: primary screen, population patch clamp on CHO cells stably expressing hERG; higher = less effect of the substance).
Sequence of human ether-à-go-go-related gene (hERG) potassium channel (Q12809 whole entry, looked up): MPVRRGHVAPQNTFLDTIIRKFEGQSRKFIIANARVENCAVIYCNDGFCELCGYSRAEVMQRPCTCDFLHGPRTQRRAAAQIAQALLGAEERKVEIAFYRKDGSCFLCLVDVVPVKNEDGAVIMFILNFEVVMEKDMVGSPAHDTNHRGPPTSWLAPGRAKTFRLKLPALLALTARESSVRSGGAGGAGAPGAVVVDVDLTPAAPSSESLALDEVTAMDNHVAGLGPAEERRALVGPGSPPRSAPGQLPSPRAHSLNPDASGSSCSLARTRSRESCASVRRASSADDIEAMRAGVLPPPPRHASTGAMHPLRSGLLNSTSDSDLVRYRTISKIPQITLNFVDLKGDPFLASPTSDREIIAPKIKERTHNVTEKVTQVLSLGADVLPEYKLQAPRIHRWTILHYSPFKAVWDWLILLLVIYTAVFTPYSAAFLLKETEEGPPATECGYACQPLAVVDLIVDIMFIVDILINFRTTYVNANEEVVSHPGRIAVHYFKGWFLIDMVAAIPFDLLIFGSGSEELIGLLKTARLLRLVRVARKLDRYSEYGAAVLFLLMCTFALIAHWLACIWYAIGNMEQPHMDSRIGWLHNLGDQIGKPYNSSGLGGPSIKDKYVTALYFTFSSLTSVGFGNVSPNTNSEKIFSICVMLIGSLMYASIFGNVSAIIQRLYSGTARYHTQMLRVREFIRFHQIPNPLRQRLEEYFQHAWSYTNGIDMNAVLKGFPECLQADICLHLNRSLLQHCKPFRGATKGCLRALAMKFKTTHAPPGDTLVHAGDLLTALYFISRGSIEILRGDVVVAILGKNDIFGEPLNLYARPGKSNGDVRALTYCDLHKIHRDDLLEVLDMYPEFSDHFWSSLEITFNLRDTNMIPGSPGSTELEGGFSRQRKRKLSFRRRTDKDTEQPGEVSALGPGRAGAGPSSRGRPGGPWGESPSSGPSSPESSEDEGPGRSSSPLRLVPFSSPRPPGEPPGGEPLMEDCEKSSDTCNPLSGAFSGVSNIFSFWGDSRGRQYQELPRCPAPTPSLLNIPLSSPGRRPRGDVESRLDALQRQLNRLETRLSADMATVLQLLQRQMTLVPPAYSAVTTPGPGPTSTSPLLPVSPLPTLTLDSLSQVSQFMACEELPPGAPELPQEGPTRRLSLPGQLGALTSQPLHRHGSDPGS
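Note: peak tail current of the secondary pulse compared with the same well before compound.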

Structure (SMILES) | hERG current change (%, negative = inhibition) at 10uM [%]
COc1ccc(COCC(O)CN2CCC(CN3C(=O)c4cccc5cccc(c45)C3=O)CC2)cc1OC.Cl (centres unmarked) | -71.5
COc1ccccc1CNS(=O)(=O)c1cc(-c2cc(C)no2)ccc1C(C)C | 5.07
CN(C)CCCN1c2ccccc2Sc2ccccc21.Cl | -28.1
CC(NC(=O)[C@H](C)NC(=O)c1ccco1)c1ccc(S(N)(=O)=O)cc1 (some centres unmarked) | 18.9
Cc1ccccc1N1CCN(C(=O)c2ccccc2NC(=O)c2ccccc2C(=O)O)CC1 | 6.78
CCC(C)(C)n1nnnc1C(c1ccc(C)cc1)N1CCCC1.Cl (centres unmarked) | -11.7
O=C1c2cccc(OCC(=O)N3CCCc4ccccc43)c2CCN1Cc1ccc(Br)cc1 | 6.7
COc1ccccc1OCc1ccc(C(=O)NC(C)(C)C)o1 | 2.29
COc1ccccc1C1CC(c2ccccc2)=NN1C(=O)c1ccccc1 (centres unmarked) | 11.9
O=[N+]([O-])c1ccc(N/N=C2/CCCCC2c2ccccn2)c([N+](=O)[O-])c1 (centres unmarked) | -56.3
CN1CCN(C(=O)C2CCCN(S(=O)(=O)c3ccc(Br)cc3)C2)CC1 (centres unmarked) | -5.87
COc1ccc(-c2nn(-c3ccccc3C)cc2CNC(C)c2cn(C)nc2C)cc1F (centres unmarked) | -1.99
COc1ccc(N2CCN(C(=O)c3ccc(SC)cc3OC)CC2)cc1 | -55.3
CCc1ccccc1NC(=O)COc1ccc2c(=O)c(Oc3cc(C)ccc3C)coc2c1 | 10.5
O=C(Nc1cc(C(=O)N2CCCC2)ccc1N1CCCC1)c1ccccc1F | -74.6
COc1ccc(N2C(=O)CCC(C(=O)N3CCC(C(N)=O)CC3)C2c2ccc(F)cc2)cc1 (centres unmarked) | -2.18
COc1ccc(C(=O)COC(=O)CCn2nnc(-c3cccs3)n2)cc1 | 10.6
CCCC(=O)NC(=S)Nc1cccc(NC(=O)c2ccc(Cl)cc2Cl)c1 | 11.6
CCCCCn1nc(C)c(/C=N/NC(=O)c2ccoc2C)c1C | -43.8
CCCCc1nc2ccccc2c(C(=O)O)c1C | 7.29
O=C(CSc1ccc(Cl)cc1Cl)N1CCC(c2nc3ccccc3s2)CC1 | -14.5
O=C(CCN1CCN(c2ccccc2F)CC1)Nc1ccccc1Cl | -2.49
CN(C)Cc1c(O)ccc2ccccc12 | 0.0591
O=C(Nc1cccc(F)c1)N1CCN(C/C=C/c2ccccc2)CC1 | -59
CCc1ccc(-c2nc(CN3CCCC(C(=O)NCCc4ccc(OC)c(OC)c4)C3)c(C)o2)cc1 (centres unmarked) | -50.5

Structure (SMILES) | hERG current change (%, negative = inhibition) at 10uM [%]
O=C(O)CCCCCCCCCCP(=O)(c1ccccc1)c1ccccc1 | -7.05
CCNC(=S)Nc1cc(OCC)c(NC(=O)c2ccco2)cc1OCC | -1.82
COc1ccc(S(=O)(=O)Nc2ccc3oc(C)c(C(C)=O)c3c2)cc1 | 12
COC1CCN(C(=O)c2cc(COc3ccc(-n4cncn4)cc3)on2)CC1 | -18.6
CCC1(CC)NC(=O)N(CC(=O)OC(C)C(=O)Nc2ccccc2OC)C1=O (centres unmarked) | 32.3
CN(C)C1(CNC(=O)c2cccc(S(=O)(=O)NCc3ccccc3)c2)CCCCC1 | -49.5
O=Cc1cn(CCOc2ccccc2)c2ccccc12 | 4.98
O=C(Nc1ccc(C(=O)N2CCCC2)cc1)c1ccccc1F | -4.82
Cc1nnc(SCC(=O)NCc2ccccc2)[nH]c1=O | -7.09
Cc1ccccc1N1CCN(Cc2nc(Cc3ccccc3F)no2)CC1 | -3.53
COC(=O)c1cccc(C(=O)N2CCC(CO)(Cc3ccccc3Cl)CC2)c1 | -23.1
COc1ccc(Cn2c(O)c(C=NCCN3CCOCC3)c(=O)[nH]c2=O)cc1 | -14.4
COc1ccc(OCCSc2nc3nc(C)cc(C)n3n2)cc1 | -13.1
COc1cc2nc(C(C)(C)C)oc(=O)c2cc1OC | 10.6
CCCCc1ccc2[nH]cc(CCN)c2c1.Cl | -9.69
COc1cccc(-c2nn[nH]n2)c1O | 9.02
O=C(CN(Cc1ccccc1)S(=O)(=O)c1ccc(F)cc1)NCc1cccnc1 | -57.8
Fc1ccc(OCc2nc(-c3cccs3)no2)cc1 | -9.58
O=C(O)CCSc1nnc(-c2cccnc2)n1-c1ccccc1 | 11.2
N#Cc1ccc(C2=CC(=O)C[C@H](c3ccc(Cl)cc3)C2)cc1 | -71.9
COc1ccc(-c2n[nH]c3c2CN(C(=O)c2ccc(OC)c(OC)c2)CC3)cc1 | -15.5
COCCCNC(=O)CCc1nc2cccnc2n1Cc1ccc(OC)cc1 | 10.8
COc1ccc(C(=O)NCCc2cccc(Cl)c2)cc1OC1CCN(C(C)=O)CC1 | -16.1
CCN(CC(=O)NCc1ccc(Cl)cc1)C(=O)CSCC(=O)Nc1ccc(OC)cc1 | -66.7
CC(C)(C)c1ccc(C(=O)NCCC(=O)Nc2cc(Cl)ccc2N2CCOCC2)cc1 | -2.31
